Jurkat NFkB inh – lowers PMA/ionomycin-induced NF-kB signal in Jurkat cells. PMA/ionomycin-induced NF-kB luciferase reporter, luminescence. inhibition, % at 4 µM. 0.53% of 330,000 active. AID 435003; in the data active = inhibition above about 50%
CSC inhib – blocks cancer stem cells. cancer stem cell-like cells viability, luminescence. inhibition, % at 7.5 µM. 1.1% of 300,000 active. AID 2717; in the data active = inhibition above about 75%; inconclusive = no clear call, values can overlap the other calls; tested in HMLE shEcad cells
Gli-Sufu antag – blocks Gli-Sufu signaling in a luciferase reporter; Sufu-KO-LIGHT fibroblasts, Gli luciferase reporter luminescence; 0.74% of 340,000 active; AID 588413; inhibition, % at 5 µM;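 active = inhibition above about 55%, limit read from the data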;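 note: 0% = DMSO-treated cells and 100% = wells with medium but no cells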
aSyn UTR inh – MLPCN primary screen, SNCA 5' untranslated region | inhibition, % (tested at 7.5 µM) | alpha-synuclein 5'UTR reporter, inhibitor activity | AID 1813 | 0.82% of 300,000 active; in the data active = inhibition above about 60%; inconclusive = no clear call, values can overlap the other calls;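 note: H4 neuroglioblastoma cells stably carrying SNCA 5'UTR luciferase fusion; 0% = DMSO wells and 100% = positive control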
697 NFkB inh – inhibitors of the PMA/ionomycin-induced NF-kB reporter in 697 B cells. 697 B-cell NF-kB luciferase reporter, 16 h. inhibition, % at 4 µM. 0.33% of 330,000 active. AID 435022; in the data active = inhibition above about 35%
Mdm2-MdmX inh – human Mdm2/MdmX binding inhibition | SaOS-2 split-luciferase Mdm2/MdmX complementation, luminescence | 3% of 330,000 active | inhibition, % at 8 µM | O15151+Q00987;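 active = inhibition of at least 50% at 8 µM in the primary screen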
Target sequence (O15151 whole entry, looked up): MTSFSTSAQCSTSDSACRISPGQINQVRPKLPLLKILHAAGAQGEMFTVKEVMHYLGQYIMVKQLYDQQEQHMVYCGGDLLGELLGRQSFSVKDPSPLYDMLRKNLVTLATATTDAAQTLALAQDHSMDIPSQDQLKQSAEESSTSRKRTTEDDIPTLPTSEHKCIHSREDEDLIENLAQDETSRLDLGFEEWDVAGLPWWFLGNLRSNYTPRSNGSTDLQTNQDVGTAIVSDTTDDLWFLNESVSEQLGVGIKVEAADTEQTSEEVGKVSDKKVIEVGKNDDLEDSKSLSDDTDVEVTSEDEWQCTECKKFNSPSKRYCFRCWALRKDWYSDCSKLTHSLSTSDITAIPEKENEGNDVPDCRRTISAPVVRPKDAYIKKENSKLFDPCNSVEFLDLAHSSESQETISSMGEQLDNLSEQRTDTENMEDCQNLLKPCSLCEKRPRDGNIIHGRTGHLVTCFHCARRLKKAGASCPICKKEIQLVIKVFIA
Target sequence (Q00987 whole entry, looked up): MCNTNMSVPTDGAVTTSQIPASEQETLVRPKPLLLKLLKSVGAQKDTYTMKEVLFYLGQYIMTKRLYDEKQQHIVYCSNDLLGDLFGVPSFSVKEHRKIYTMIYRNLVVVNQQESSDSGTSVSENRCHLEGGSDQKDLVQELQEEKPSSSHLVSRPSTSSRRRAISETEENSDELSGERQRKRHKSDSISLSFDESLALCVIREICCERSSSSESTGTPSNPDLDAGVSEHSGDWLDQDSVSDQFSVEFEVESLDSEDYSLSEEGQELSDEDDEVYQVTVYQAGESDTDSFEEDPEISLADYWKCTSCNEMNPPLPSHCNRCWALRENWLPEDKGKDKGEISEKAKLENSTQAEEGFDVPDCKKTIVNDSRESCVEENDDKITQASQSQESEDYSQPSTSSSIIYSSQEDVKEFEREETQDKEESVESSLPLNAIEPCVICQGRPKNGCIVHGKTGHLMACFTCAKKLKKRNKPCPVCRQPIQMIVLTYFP
* marks the source's active call; other numbers are inactive results; ? = inconclusive; · = no result shown. Shown are actives, neighbours in structure and some others; about 4.5% of the full set was active somewhere.

SMILES	Jurkat NFkB inh	CSC inhib	Gli-Sufu antag	aSyn UTR inh	697 NFkB inh	Mdm2-MdmX inh
COCCn1c(-c2ccc(NC(C)=O)cc2)nc2c1c(=O)[nH]c(=O)n2CC(C)C	-4	14	6	22	-32	5
Cc1ccc(N2C(=O)N3[C@H](c4ccc(Cl)cc4)[C@@H]4C(=O)N(C5CCCCC5)C(=O)[C@@H]4[C@]3(Cc3ccccc3)C2=O)cc1	-4	-5	-11	-10	1	22
FC(F)(F)c1cc(-c2ccccc2)nc(N2CCCCCC2)n1	19	24	3	12	-12	26
O=[N+]([O-])/C=C/c1cn(Cc2ccc(F)cc2)c2ccccc12	0	137*	-4	63*	9	22
CCN1CCN(CCCOc2ccc(-c3ccccc3)cc2)CC1	-55	125*	-6	-47	-70	-26
O=C(Nc1ccc(Cl)c(Cl)c1)Nc1ccccc1O	-112	93*	7	-105	-140	-221
O=C(/C=C/Nc1ccc(Br)cc1F)c1ccccc1	-129	13	-9	78*	-188	-21
N#CCCN=C(NS(=O)(=O)c1ccccc1)c1ccccc1	-24	0	1	29	16	27
CCOc1ccc(-c2nnn(CC(=O)Nc3cc(OC)ccc3OC)n2)cc1OCC	12	-12	-7	30	-4	0
O=C(/C=C/c1ccc2c(c1)OCCCO2)c1ccc2ccccc2c1O	-24	95*	-10	-158	-52	15
O=C1CC2(CCN(C(=O)C3CC(=O)N(c4ccc(F)cc4)C3)CC2)Oc2ccccc21 (stereo not drawn)	22	-10	21	14	-5	34
C=C[C@@H]1c2c(F)cccc2N(S(=O)(=O)c2ccc(C)cc2)[C@H](c2ccc(OC(C)=O)cc2)C1(C#N)C#N	12	112*	-8	·	0	37
CCOC(=O)c1cnc2ccc(OCC)cc2c1NCc1ccccc1OC	32	76*	26	33	-28	42
Cc1ccc(C(=O)Nc2cccc(C(F)(F)F)c2)cc1NC(=O)c1cnnc2ccccc12	-20	-9	18	64*	-33	8
NS(=O)(=O)c1ccc(NC(=S)N2CCN(c3ccc(Cl)c(Cl)c3)CC2)cc1	28	-4	59*	40	-29	33
COC(=O)C1=C(C)N(Cc2ccccc2)C(=NCc2ccco2)N[C@H]1c1cccc(F)c1	5	·	15	·	14	42
O=C(OC1CCOC1=O)C1CCN(S(=O)(=O)c2ccccc2)CC1 (stereo not drawn)	8	-12	4	·	5	-7
CC1=NN(c2ccccc2)C(=O)/C1=C\C=C1\N(C)c2ccccc2C1(C)C	1	79*	12	27	17	18
O=C(Nc1ccc2c(c1)OCCO2)c1ccccc1F	-93	0	-68	38	-129	-24
Cc1ccc(S(=O)(=O)N2CCN(S(C)(=O)=O)C2C)cc1 (stereo not drawn)	7	-23	2	-8	6	-10
CCC1=NN(C(=O)c2ccccc2O)C(O)(c2ccccc2)C1 (stereo not drawn)	11	79*	-12	-35	-53	41
CC1CCCN(CCCNC(=O)c2cc3c(Cl)nc4ccccc4c3s2)C1 (stereo not drawn)	-24	85*	43	-21	-16	19
O=C1CN(C(=O)c2ccccc2)c2ccccc2N1	9	9	7	19	16	-7
CCCN(CC(=O)Nc1ccccc1C)C(=O)c1ccc(COc2ccccc2)cc1	-12	0	11	-16	4	-7
COc1ccc(NC(=O)c2[nH]c(C)c(C(C)=O)c2C)cc1Cl	-14	-11	-17	-77	3	-34
SMILES	Jurkat NFkB inh	CSC inhib	Gli-Sufu antag	aSyn UTR inh	697 NFkB inh	Mdm2-MdmX inh
CCn1c2ccccc2c2cc(NC(=O)CN(C)CC(=O)Nc3ccc(N4CCOCC4)cc3)ccc21	-54	80*	3	-143	-51	-23
C/C(=N\Nc1ccc(S(=O)(=O)N2CCCCC2)cn1)c1ccc(O)cc1	-18	·	10	·	-26	-5
C=C1c2nc3ccccc3n2C=C(c2ccc(C)cc2)N1c1ccccc1	·	·	3	·	·	·
CC(Sc1nnc(CN2CCCC2)n1Cc1ccccc1)C(=O)Nc1ccc(F)c(F)c1F (stereo not drawn)	·	·	12	·	·	·
CCCc1ccc(-c2cc(C(=O)N/N=C/c3ccc([N+](=O)[O-])o3)c3ccccc3n2)cc1	-13	-14	-53	-75	-78	22
O=S(=O)(Nc1ccc(O)c2ccccc12)c1ccc(F)cc1	14	28	9	4	16	23
CCCCCCC(=O)Nc1ccc(C(=O)N/N=C/c2cccnc2)cc1	-13	53	10	-1	-79	1
CN(C(=O)COC(=O)/C=C/c1cccc([N+](=O)[O-])c1)C1CCS(=O)(=O)C1 (stereo not drawn)	6	92*	-9	-22	-48	40
CC(C)=CCC/C(C)=C/Cc1c(O)ccc(C(=O)/C=C/c2ccc(O)cc2)c1O	15	121*	3	-44	-10	36
COc1ccccc1CN1CCNC(=O)C1CC(=O)NCCc1cnccn1 (stereo not drawn)	-4	-3	7	7	2	9
CN1CCCc2cc3c(C(F)(F)F)cc(=O)oc3nc21	4	0	96*	1	9	-6
O=C(COc1ccccc1)Nc1ccc(-c2nnc(-c3ccco3)o2)cc1	-62	1	-19	-84	-84	2
CCN(c1ccccc1)S(=O)(=O)c1ccc(C(=O)Nc2nnc(C3CC3)o2)cc1	1	32	-7	71*	-9	39
Cc1ccc2c(c1)N(Cc1ccncc1)C(=O)C(C)O2 (stereo not drawn)	3	-6	-16	-12	11	15
CC(/C=C1\N=C(SCc2ccccc2)SC1=O)=C\c1ccccc1	-3	·	2	-14	13	-18
CCOC(=O)Cc1csc(NC(=S)NC(=O)c2ccc([N+](=O)[O-])cc2)n1	-1	16	-2	-5	17	32
O=C(Nc1c2c(nn1-c1ccccc1)CS(=O)C2)c1ccc2c(c1)OCO2 (stereo not drawn)	12	-18	1	-8	-16	-4
Cc1nc2sc(-c3ccccc3)cc2c(=O)n1N	-52	39	-17	75*	-89	10
O=c1cc(-c2ccc(O)cc2)oc2c(-c3c(O)cc(O)c4c(=O)cc(-c5ccc(O)cc5)oc34)c(O)cc(O)c12	-6	·	34	·	30	13
CC1=C(C(=O)NC2CCCc3c2cnn3-c2cccc(C)c2C)OCCO1 (stereo not drawn)	·	14	57*	16	·	9
CCCCN(CC)S(=O)(=O)c1ccc(C(=O)Nc2nnc(-c3ccccc3Cl)o2)cc1	-3	-9	·	76*	-44	8
O=C(COc1ccc(-c2ccccc2)cc1)N/N=C/c1cc(O)ccc1Br	-3	89*	2	-32	12	11
COc1cccc(-c2c(-c3cc(OC)cc(OC)c3)n(C)c3ccc(-c4ccc5cc[nH]c5c4)cc23)c1	-11	·	-17	·	13	6
NC1=C(Cl)C(=O)c2ccc(S(N)(=O)=O)cc2C1=O	·	·	89*	·	·	·
CCc1ccccc1NC(=O)C(CC)Sc1nc2cc3c(cc2c(=O)n1Cc1ccco1)OCO3 (stereo not drawn)	0	67	13	30	15	22
O=[N+]([O-])c1cc(S(=O)(=O)N2CCCC2)ccc1O	5	-12	-2	12	3	2
CCNC(=S)N=Nc1c(O)[nH]c2ccc(C(C)C)cc12	-11	·	-3	63*	-2	32

Assay outcomes (PubChem BioAssay)
